A short description of test [1]: qHTS assay to identify small molecule agonists of the vitamin D receptor (VDR) signaling pathway - cell viability counter screen (AID 743224; active = well fitted curve in the direction sought with a large enough effect in the repeat runs; an effect the other way counts as inactive or inconclusive; note: nearly all actives have a fitted effect of over 50% in size; note: potency is the fitted concentration of half-maximal effect). The gist of the method:
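Counter screen for cytotoxicity: VDR-bla cells at 2,000 cells/well, 16 h compound exposure, then CellTiter-Glo luminescence after the beta-lactamase measurement.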
For orientation: Quantitative high-throughput screening tests each substance at several concentrations.

Test [2] can be described thus: qHTS assay to identify small molecule antagonists of the vitamin D receptor (VDR) signaling pathway - cell viability counter screen (AID 743225; active = well fitted curve in the direction sought with a large enough effect in the repeat runs; an effect the other way counts as inactive or inconclusive; note: nearly all actives have a fitted effect of over 50% in size). The gist of the method:
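Cytotoxicity toward the VDR-bla HEK 293T line was scored by ATP-based CellTiter-Glo luminescence, read in the wells already used for the beta-lactamase readout after 16 h compound treatment under 3 nM 1-alpha,25-dihydroxyvitamin D3 stimulation.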

Test [3] in a line: qHTS assay to identify small molecule agonists of the NFkB signaling pathway (AID 1159509; active = well fitted curve in the direction sought with a large enough effect in the signal ratio in the repeat runs, not every such curve was filed as active; the % refers to the signal ratio; note: series mostly up to about 61 µM). Put shortly: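 Readout: FRET fluorescence, 405 nm excitation, 460/530 nm emission; beta-lactamase expression disrupts FRET. Cells: ME-180 stably carrying NF-kB-driven bla reporter. Compound exposure 5 hr, 37 C, 5% CO2.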
A short description of test [4]: qHTS assay to identify small molecule agonists of the NFkB signaling pathway - cell viability counter screen (AID 1159515). Note: series mostly up to about 61 µM; nearly all actives have a fitted effect of over 55% in size. Put shortly: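 Counter screen run alongside the NFkB-bla agonist assay: ME-180 reporter cells exposed to compounds for 5 hr, then lysed with CellTiter-Glo in the same wells. Luminescence, read after 30 min, reflects viable cells.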
Test [5] is described as follows: qHTS assay to identify small molecule agonists of the endoplasmic reticulum stress response signaling pathway (AID 1159516; active = well fitted activation curve with a large enough effect in the signal ratio in the repeat runs, not every such curve was filed as active; the % refers to the signal ratio). Put shortly: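 For this screen, HeLa cells stably carrying beta-lactamase under the ER stress response element received test compounds, positive controls or DMSO for 5 hr at 37 C; B/G FRET substrate was then added and dual-wavelength emission recorded.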

Test [6] can be described thus: qHTS assay to identify small molecule agonists of the endoplasmic reticulum stress response signaling pathway - cell viability counter screen (AID 1159517). Note: series mostly up to about 61 µM; nearly all actives have a fitted effect of over 50% in size. Put shortly:
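Cytotoxicity of test compounds toward ESRE-bla HeLa cells was assessed after 5 hr exposure. The luminescent CellTiter-Glo signal was measured 30 min after reagent addition.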

Test [7] in a line: qHTS assay to identify small molecule antagonists of the retinoid-related orphan receptor gamma (ROR-gamma) signaling pathway - cell viability counter screen (AID 1159520; active = well fitted curve in the direction sought with a large enough effect in the repeat runs; an effect the other way counts as inactive or inconclusive; note: nearly all actives have a fitted effect of over 50% in size). The gist of the method: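 Tet-on ROR gamma CHO cells (1,000/well) were plated 4 hr, given compounds in DMSO for 2 hr at 37 C, then induced with 1 uM final doxycycline for 16 hr. Viability was read as ATP by CellTiter-Glo luminescence after 30 min.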

Test [8] addresses Nuclear receptor ROR-gamma (Homo sapiens) (UniProt P51449). As to the kind of experiment: qHTS assay to identify small molecule antagonists of the retinoid-related orphan receptor gamma (ROR-gamma) signaling pathway (AID 1159521; active = well fitted curve in the direction sought with a large enough effect in the repeat runs; an effect the other way counts as inactive or inconclusive; note: nearly all actives have a fitted effect of over 50% in size; note: potency is the fitted concentration of half-maximal effect). The gist of the method:
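Readout: ONE-Glo luciferase luminescence, 30 min at room temperature. System: Tet-on RORγ CHO, RORE-LUC. Sequence: compound 2 h, doxycycline 1 uM final, 16 h at 37 C.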

A short description of test [9]: qHTS assay to identify small molecule agonists of the AP-1 signaling pathway - cell viability counter screen (AID 1159525). Note: nearly all actives have a fitted effect of over 55% in size. Note: potency is the fitted concentration of half-maximal effect. The gist of the method: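 Each titration point was normalised to DMSO and tetra n-octyl ammonium bromide controls. The read was Cell Titer Glo luminescence after 30 min at RT, following 5 h compound exposure of ME-180 AP-1-bla cells at 37 °C.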

Test [10] in a line: qHTS assay to identify small molecule agonists of the AP-1 signaling pathway (AID 1159526).

Where “and” joins values, the source holds several entries; their conditions need not be identical. Equal entries are not always repeated. Inconclusive results are not listed. Where a structure was tested more than once in an assay, its records may differ in their call. Calls of active or inactive are those of the source. Unless noted, calls come from the whole dose curve.

As to `Cc1cnc(NS(=O)(=O)c2ccc(N)cc2)nc1`, the Potency result in test [1], in test [2], in test [8] and in test [9] was “inactive” in each case. Also, the compound was called inactive in [3], in [4], in [5], in test [6], in [7] and in [10].

Take `CC(=O)c1ccccc1O`: the Potency result in test [1] and in [9] was “inactive” each time. Besides, the result in [3], in test [4], in test [5], in test [6], in test [7] and in test [10] was inactive.

On to `Nc1ccccc1S(=O)(=O)O`, for which the Potency entry in test [1] and in test [9] was “inactive” in each case. Moreover, the call in [3], in test [4], in test [5], in test [6], in test [7] and in [10] was inactive.

As for `CC(C)CCCC(C)N` (stereo not drawn), the compound was classed as inactive in [3], in test [4], in test [5], in test [6], in test [7] and in [10]. In test [9], the Potency result was “inactive”.

Take `Cc1ccc(C#N)cc1`: the Potency result in test [1], in test [2], in test [8] and in test [9] was “inactive” throughout. Moreover, the outcome in test [3], in test [4], in test [5], in test [6], in test [7] and in test [10] was inactive.

As to `CCSC(=O)N(CC(C)C)CC(C)C`, the Potency result in [1], in [2], in [8] and in test [9] was “inactive” throughout. In addition, the outcome in test [3], in test [4], in test [5], in [6], in [7] and in test [10] was inactive.

On to `Cc1cccc(C)c1NC(=O)C(C)N` (stereo not drawn), for which the Potency result in [1], in [2], in test [8] and in test [9] was “inactive” each time. Further, the compound was classed as inactive in test [3], in test [4], in test [5], in [6], in [7] and in [10].

Turning to `COC(=O)C1=C(C)NC(C)=C(C(=O)OC)C1c1ccccc1[N+](=O)[O-]`, the Potency in test [1] is 39 µM (active) and inactive; in test [9], 49 µM (active) and inactive. For the same compound, the outcome in [3], in [4], in [5], in test [6], in [7] and in test [10] was inactive.

As to `O=C(CCCN1CCC(O)(c2cccc(C(F)(F)F)c2)CC1)c1ccc(F)cc1`, the Potency entry in test [1] and in test [9] was “inactive” throughout. The call in [3], in test [4], in test [5], in test [6], in [7] and in test [10] was inactive.

For the compound `CC(=O)CC(C)C`, the Potency result in [1], in test [2], in test [8] and in test [9] was “inactive” throughout. For the same compound, the compound was called inactive in [3], in [4], in test [5], in [6], in test [7] and in test [10].

Regarding `NS(=O)(=O)c1ccc(C(=O)O)cc1`, the Potency entry in test [1], in [2], in test [8] and in test [9] was “inactive” throughout. The compound was classed as inactive in test [3], in test [4], in test [5], in test [6], in [7] and in [10].

Turning to `Brc1c(NC2=NCCN2)ccc2nccnc12`, the Potency entry in test [1], in [2], in [8] and in test [9] was “inactive” in each case. For the same compound, the call in test [3], in test [4], in [5], in [6], in test [7] and in test [10] was inactive.

`OCCOc1ccc(OCCO)cc1`: the Potency entry in test [1] and in test [9] was “inactive” throughout. Besides, the result in test [3], in [4], in test [5], in test [6], in test [7] and in test [10] was inactive.

As for `Cc1c(O)cccc1O`, the Potency entry in test [1] and in [9] was “inactive” throughout. The outcome in test [3], in test [4], in test [5], in test [6], in [7] and in test [10] was inactive.

As for `FC1(F)C(F)(F)C(F)(F)C2(F)C(F)(F)C(F)(F)C(F)(F)C(F)(F)C2(F)C1(F)F` (stereo not drawn), the Potency entry in test [1], in [2], in test [8] and in test [9] was “inactive” each time. For the same compound, the outcome in [3], in test [4], in [5], in test [6], in test [7] and in [10] was inactive.

For the compound `CC(C)(C)c1ccc(O)c(O)c1`, the Potency was 25.4 µM (active) in test [1]; 25.2 µM (active) and 27.3 µM (active) in test [8]. Also, the compound was classed as inactive in test [3], in test [4], in [5], in [6] and in test [7]. The Potency entry in test [9] is “inactive”.

`O=C(O)CNC(=O)c1ccc([N+](=O)[O-])cc1`: the Potency entry in test [2], in test [8] and in test [9] was “inactive” throughout. For the same compound, the compound was classed as inactive in test [3], in test [4], in [5], in test [6], in [7] and in test [10].

For `O=C1CCCC(=O)C1`, the Potency result in test [1], in test [2], in [8] and in test [9] was “inactive” throughout. Besides, the compound was called inactive in [3], in test [4], in test [5], in test [6], in test [7] and in test [10].

In the case of `CCCCCCOC(=O)CCCCC(=O)OCCCCCC`, the Potency entry in [1], in test [2] and in test [9] was “inactive” in each case. Further, the compound was called inactive in test [3], in test [4], in test [5], in [6], in test [7] and in [10].

Consider `N#Cc1ccc(C2CCCc3cncn32)cc1` (stereo not drawn), for which the Potency entry in [1], in test [8] and in test [9] was “inactive” each time. Also, the call in test [3], in [4], in [5], in test [6] and in [10] was inactive.

Turning to `COc1ccccc1OCC(O)CN1CCN(CC(=O)Nc2c(C)cccc2C)CC1` (stereo not drawn), the Potency result in [1], in test [2] and in test [9] was “inactive” throughout. Further, the call in [3], in [4], in test [5], in test [6], in test [7] and in test [10] was inactive.

The record behind these values is PubChem BioAssay (Tox21).
